Data as given in PubChem BioAssay (NCATS).
A number with no mark means an inactive call. Inconclusive results are not listed. Entries that show only a call come without a potency. Calls of active or inactive are those of the source. The call rests on the fitted dose curve; in most records, active means well fitted curve in the direction sought with a large enough effect; inconclusive means small, poorly fitted or top-dose-only effect, or another doubt; inactive means no such curve, though single readings can be large; an effect the other way counts as inactive or inconclusive.

test: Validation qHTS assay for inhibitors of Activation Induced Cytidine Deaminase (AID): UDG Counterscreen signal (AID 1347427); settings: biochemical UDG counterscreen, fluorescence signal; series mostly up to 115 µM; further: potency means the concentration at half of the fitted maximal effect
How it was run: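 Counterscreen read of UDG activity (2 U/mL, 4/3x) in the FRET deamination format with AID (1 uM, 4/3x), DJC20/DJC23 substrates (250 nM, 4x), 4 h at room temperature. NaOH stop, fluorescence at 560 ex/665 em.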

SMILES | Potency
O=C(c1ccccc1)c1ccc2n1CCC2C(=O)O (stereo not drawn) | inactive
NNc1nncc2ccccc12 | 39.8 µM (active)
COc1cc2nc(N3CCN(C(=O)C4CCCO4)CC3)nc(N)c2cc1OC (stereo not drawn) | inactive

test: Primary qHTS for inhibitors of La Crosse Virus (LACV) - induced cell death in SH-SY5Y cells (AID 1508616); settings: SH-SY5Y LACV cytopathicity rescue, ATP luminescence, 6 d; series mostly up to 4.29 µM;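 further: top concentration of the series differs between compounds; higher means more rescue of cells from virus-induced death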
How it was run: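 Readout was luminescence from ATPLite 1step added after a 6-day LACV infection (0.01 MOI) of SH-SY5Y cells that had received pin-transferred compound 24 hr after seeding.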

SMILES | Potency | activity change
Cc1cc2c(s1)Nc1ccccc1N=C2N1CCN(C)CC1 | inactive | 
Cc1ncc([N+](=O)[O-])n1CC(C)O (stereo not drawn) | inactive | 
O=C(c1ccccc1)c1ccc2n1CCC2C(=O)O (stereo not drawn) | inactive | 
Cc1nccn1CC1CCc2c(c3ccccc3n2C)C1=O (stereo not drawn) | inactive | 
CCCOc1ccc2nc(NC(=O)OC)[nH]c2c1 | inactive | 
N=C(N)c1ccc2cc(OC(=O)c3ccc(N=C(N)N)cc3)ccc2c1 | inactive | 
COCCCOc1ccnc(CS(=O)c2nc3ccccc3[nH]2)c1C (stereo not drawn) | inactive | 
CCCCc1ccc2nc(NC(=O)OC)[nH]c2c1 | inactive | 
CCCc1cc(=O)[nH]c(=S)[nH]1 | inactive | 
COC1=C(OC)C(=O)C(CCCCCCCCCCO)=C(C)C1=O | inactive | 
CCC1=C(C)CN(C(=O)NCCc2ccc(S(=O)(=O)NC(=O)NC3CCC(C)CC3)cc2)C1=O (stereo not drawn) | inactive | 
CCC[C@@H]1C[C@@H](C(=O)N[C@@H]([C@H]2O[C@H](SC)[C@H](O)[C@@H](O)[C@H]2O)[C@@H](C)O)N(C)C1 | inactive | 
Cc1cc(=O)c2c(O)c3c(O)cc(=O)c4c3c3c(cc(O)c1c23)C(C)(C)C=4O | inactive | 
N=C(N=C(N)N)N1CCOCC1 | inactive | 
N[C@@H](Cc1cc(I)c(Oc2cc(I)c(O)c(I)c2)c(I)c1)C(=O)O | inactive | 
Cc1c(C(=O)NN2CCCCC2)nn(-c2ccc(Cl)cc2Cl)c1-c1ccc(Cl)cc1 | inactive | 
Cc1nc(-c2ccc(OCC(C)C)c(C#N)c2)sc1C(=O)O | inactive | 
Nc1cccc2c1CN(C1CCC(=O)NC1=O)C2=O (stereo not drawn) | inactive | 

SMILES | Potency | activity change
CCOC(=O)c1c(C)n(C)c2ccc(O)cc12 | inactive | 
O=C(OC1C[C@H]2CC[C@@H](C1)[N+]21CCCC1)C(O)(c1ccccc1)c1ccccc1 (stereo partly drawn) | inactive | 
Cn1c(NCCN(CCO)CCCc2ccc([N+](=O)[O-])cc2)cc(=O)n(C)c1=O | inactive | 
CC(C)[C@H](N)C(=O)OCCOCn1cnc2c(=O)[nH]c(N)nc21 | inactive | 
Cc1nc2n(c(=O)c1CCN1CCC(c3noc4cc(F)ccc34)CC1)CCCC2 | inactive | 
Cc1ccc(C(=O)c2cc(O)c(O)c([N+](=O)[O-])c2)cc1 | inactive | 
COc1c2occc2cc2ccc(=O)oc12 | inactive | 
CC1=C(C(=O)O)N2C(=O)[C@@H](NC(=O)[C@H](N)C3=CCC=CC3)[C@H]2SC1 | inactive | 
Cc1cccc(C)c1OCC(=O)N[C@@H](Cc1ccccc1)[C@@H](O)C[C@H](Cc1ccccc1)NC(=O)[C@H](C(C)C)N1CCCNC1=O | inactive | 
CCN(CCO)CCCC(C)Nc1ccnc2cc(Cl)ccc12 (stereo not drawn) |  | -0.436% [at 0.431 µM]
Clc1ccc(C(Cn2ccnc2)OCc2c(Cl)cccc2Cl)c(Cl)c1 (stereo not drawn) | inactive | 
COc1cc(OC)c(C(=O)CCCN2CCCC2)c(OC)c1 | inactive | 
O=C(NC(Cc1cc(=O)[nH]c2ccccc12)C(=O)O)c1ccc(Cl)cc1 (stereo not drawn) | inactive | 
NNc1nncc2ccccc12 | inactive | 
COc1cc2nc(N3CCN(C(=O)C4CCCO4)CC3)nc(N)c2cc1OC (stereo not drawn) | inactive | 
CCC(C)(Oc1ccc(C2(c3ccc(OC(C)(CC)C(=O)O)cc3)CCCCC2)cc1)C(=O)O (stereo not drawn) | inactive | 
S=c1nc[nH]c2nc[nH]c12 | inactive | 
